Laboratory results published in PubChem BioAssay AID751 (NMMLSC, 2007).
Among all 24,000 compounds or so, about 40 (0.2%) were called active.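 Rule for the calls: active = inhibition of disassembly above about 33% (limit read from the data); inconclusive = likely self-fluorescent, control bead median signal at least 40; inactive = the rest.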 Many of the other results were omitted from the sample, so actives are more common in it than they were.

Tested on: 26S proteasome (yeast, GFP-tagged, ATP-dependent disassembly)
Assay: inhibitors of ATP-driven 26S proteasome dissociation, primary screen, biochemical, bead-based flow cytometry, GFP-tagged proteasome (AID 751);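 note: plate controls were ATP control with full disassembly for no effect and ATP-gamma-S intact proteasomes for full effect; higher percent means more bead fluorescence retained so stronger block of disassembly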
Conditions: anti-FLAG beads, active compounds read high, concentration not given here

Inhibition of disassembly, inactive:
O=C1CC(c2cccc(F)c2)C2=C(CCCC2=O)N1 (stereo not drawn) -0.41%
Cc1ccc(C(c2sc3nc(C)nn3c2O)N2CCN(c3ccc(F)cc3)CC2)cc1 (stereo not drawn) -0.24%
Cc1cc(Nc2ccc(Br)cc2F)n2ncnc2n1 -4.6%
CC(C)CNC(=O)c1cc(-c2ccc(Br)cc2)on1 -0.25%
Cc1ccc(C2CC(=O)NC(SCC(=O)OCc3ccccc3)=C2C#N)o1 (stereo not drawn) -1.12%
CCOC(=O)C1CCN(C(=O)c2oc3ccc(S(=O)(=O)N4CCCCCC4)cc3c2C)CC1 0.89%
CCN(CC)C(=O)N1CCN(C(=O)c2ccc(C)cn2)CC1 0.26%
CC12COC3(C(=O)Nc4ccc(Cl)cn4)CC1CCC32C (stereo not drawn) 0.35%
COCCCN(C(=O)Cn1ncc2c(=O)oc3ccc(C)cc3c21)C(C)c1ccncc1 (stereo not drawn) -1.07%
Brc1cnc(N2CCCC2)nc1N1CCCCC1 -0.98%
CCCn1cc(SCC(N)=O)c2ccccc21 -0.93%
CC(C)C1N=C2c3ccccc3N=C(SCC(=O)c3ccc(O)c(O)c3)N2C1=O (stereo not drawn) -7.17%
COc1ccc2oc(=O)c(C(=O)N3CCN(c4ccccc4F)CC3)cc2c1 -0.83%
CCOc1ccc(N(CC(=O)NCc2ccc(OC)cc2)S(=O)(=O)c2c(C)noc2C)cc1 -1.57%
C#CCN1C(=O)C(O)(CC(=O)c2cc(OC)ccc2OC)c2ccccc21 (stereo not drawn) -0.27%
CCCCc1nc2c(=O)[nH]c3ccccc3c2o1 0.25%
O=C(CN1CCN(C(=O)c2cccc(F)c2)CC1)Nc1ccccc1F 2.43%
Cc1ccc(C(CC(=O)O)Nc2nc(N3CCCCC3)nc(N3CCCCC3)n2)cc1 (stereo not drawn) 0.5%
CC1C=CCC2C(=O)N(c3cccc(C(=O)N4CCCCCC4)c3)C(=O)C12 (stereo not drawn) -0.22%
CCOC(=O)N1CCN(C(=O)c2n[nH]c(=O)c3ccccc23)CC1 -0.81%
O=C(CN1CCN(c2ccccc2F)CC1)c1ccc2c(c1)OCO2 -0.87%
O=C(O)c1ccc(NC(=O)c2cccs2)cc1 -9.2%
Cc1nnc(SCC(=O)N(C(C)C)C(C)C)nc1C 0.76%
CN1CCN(CCCNC(=O)c2cc3c(=O)oc4ccccc4c3s2)CC1 -0.65%
CC(c1nnc(SCC(=O)Nc2sccc2C#N)n1-c1ccc(Cl)cc1)N(C)C (stereo not drawn) 0.73%
CCOC(=O)N1CCC(Nc2c(NCCCN3CCN(c4ccc(OC)cc4)CC3)c(=O)c2=O)CC1 1.14%
COc1ccccc1N1CCN(c2nc3ccccc3n3nnnc23)CC1 22.2%
CCn1ncc(C2=NOC(C(=O)Nc3ccccc3C(=O)OC)C2)c1C (stereo not drawn) 0.71%
COc1ccc(N2C(=O)C3CCCN3C2c2cccc(OC)c2)cc1 (stereo not drawn) 0.89%
O=C(NC1(C(F)(F)F)N=C2SCCN2C1=O)c1ccco1 (stereo not drawn) 1.38%
CN(Cc1ccccc1)C(=O)CCNC(=O)Cn1cnc2ccccc2c1=O -0.53%
Cc1ccc(C(c2sc3nc(C)nn3c2O)N2CCN(c3ccccc3)CC2)cc1 (stereo not drawn) -0.53%
O=C(CCCCn1c(=O)[nH]c2ccccc2c1=O)NCc1ccc2c(c1)OCO2 1.45%
CCOc1ccc(OCC)c(NC(=O)C(NS(=O)(=O)c2ccc3c(c2)oc(=O)n3C)C(C)C)c1 (stereo not drawn) -0.66%
COc1ccc(CCNC(=O)CCCCn2c(=O)[nH]c3ccccc3c2=O)cc1OC -2.22%
Cc1nc2sc(C(c3ccco3)N3CCC4(CC3)OCCO4)c(O)n2n1 (stereo not drawn) -1.33%
COC(=O)c1oc2ccc(Br)cc2c1NC(C)=O 0.425%
COc1ccc(CCNC(=O)c2ccc3c(c2)NC(=O)C(N2CCOCC2)S3)cc1OC (stereo not drawn) 7.35%
Cc1cc(C(=O)O)c(S(C)(=O)=O)s1 -0.75%
CC(=O)NC1CC2CCCC(C1)N2CC(=O)Nc1ccccc1 (stereo not drawn) -0.95%
COc1cccc(NC(=O)Cn2cnc3sc(C)c(S(=O)(=O)N4CCN(C)CC4)c3c2=O)c1 -0.73%
COc1ccc(-c2nc(CS(=O)CC(=O)N3CCc4ccccc4C3)c(C)o2)cc1 (stereo not drawn) 1.96%
CCn1cc(C(=O)NC2CCCCCC2)c(=O)c2cc(S(=O)(=O)N3CCCCC3)ccc21 -0.53%
CCOC(=O)c1nnn(CC(=O)Nc2cccc(F)c2)c1C(=O)OCC -0.09%
Cc1ccc(-n2ncc3c(=O)[nH]cnc32)c(C)c1 -2.48%
Cc1cc(Nc2cccc(C)c2C)n2ncnc2n1 1.4%
O=c1c2[nH]c3ccc(Cl)cc3c2ncn1Cc1ccccn1 -0.64%
CCOc1cc2[nH]c(=S)n(CCCN3CCCC3=O)c(=O)c2cc1OCC -0.66%
CCCCNC(=O)c1c[nH]c2ccc(S(=O)(=O)Nc3ccc(OCC)cc3)cc2c1=O 0.53%
O=C(C(NS(=O)(=O)c1cccc2nsnc12)c1ccccc1)N1CCN(c2ccccn2)CC1 (stereo not drawn) 0.34%
CC12CN3CC(C)(CN(C1)C3c1ccc(Cl)cc1Cl)C2=O (stereo not drawn) 1.12%
CCN(CCCNC(=O)C1CCN(S(=O)(=O)c2cnc[nH]2)CC1)c1ccccc1 0.49%
O=S(=O)(NCc1ccccc1Cl)c1cnc[nH]1 1.99%
